Pf growth 48h: Primary qHTS for delayed death inhibitors of the malarial parasite plastid, 48 hour incubation; 310,000 compounds, 5.9% hits; Potency, µM (titrated, usually from 28.7 µM), for inactives: at the top dose activity change, negative = inhibition, most hits filed as inhibitors; P. falciparum luciferase growth in erythrocytes, 48 h; also: potency is read from the fitted curve at half-maximal effect; % is scaled to controls: 0 for no effect and ±100 for the full control effect
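Luciferase-expressing parasites in RBCs, 2% Hct / 0.1% parasitemia final; RPMI 1640 + 0.5% Albumax; 37 C, 5% CO2, one generation; luminescence read-out, lower signal = inhibition.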
Pf growth 96h: Primary qHTS for delayed death inhibitors of the malarial parasite plastid, 96 hour incubation. P. falciparum luciferase reporter growth, 96 h. Potency, µM (top dose mostly 28.7 µM), for the others: at the highest dose activity change, negative = inhibition, actives largely listed as inhibitors. 320,000 compounds, 6.9% hits. AID 504834, 2011; also: potency is read from the fitted curve at half-maximal effect; % is scaled to controls: 0 for no effect and ±100 for the full control effect
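P. falciparum expressing integrated firefly luciferase grown in erythrocytes (2% hematocrit, 0.05% parasitemia final) with compounds for 96 hours at 37 C, 5% CO2. Growth inhibition read as loss of luminescence after adding luciferase detection reagent.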
AMA1-RON2 inh: qHTS for Inhibitors of AMA1-RON; Towards Development of Antimalarial Drug Lead: Primary Screen | AID 720542, 2013 | AlphaScreen AMA1-biotinylated RON2 peptide binding | Potency, µM (doses to about 58.2 µM), inactives show top-dose activity change, negative = inhibition, hits mostly inhibitors | Plasmodium falciparum AMA1 (3D7) - RON2 peptide interaction | 360,000 compounds, 0.2% hits;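 also: potency is read from the fitted curve at half-maximal effect; 0% = vehicle wells and -100% = peptide control; nearly all actives have a fitted effect of over 45% in size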
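AMA1 (3D7) with his tag at 25 nM final met compounds first, then biotinylated RON2 peptide at 25 nM; detection used donor plus acceptor beads, 10 µg/mL apiece, read by AlphaScreen after 30 min at room temperature.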
SARS PLpro yeast-1: qHTS of Yeast-based Assay for SARS-CoV PLP. S. cerevisiae expressing SARS-CoV PLpro, growth rescue. Potency, µM (series often up to 32.9 µM), without a hit: top-dose activity, positive = growth rescue, actives largely listed as activators. 330,000 compounds, 0.19% hits. AID 485353, 2010; calls by dose curve; also: potency is read from the fitted curve at half-maximal effect; 0% is about no effect; nearly all actives have a fitted effect of over 55% in size
SARS PLpro yeast-2: qHTS of Yeast-based Assay for SARS-CoV PLP: Hit Validation; 1,000 compounds, 19% hits; yeast expressing SARS-CoV PLpro, growth phenotype rescue; shares compounds with SARS PLpro yeast-1; calls only; AID 652038, 2013; call rule not given here
* = called active by the depositor; i = inactive; ? = inconclusive; . = no result shown; + = active, no number; [ ] = another dose, or the depositor's remark. The list is not random: actives were taken first. Their share in the collection is about 9.4%. Unless noted, calls follow the shape of the dose curve; as a rule, active = well fitted curve in the direction sought with a large enough effect; inconclusive = small, poorly fitted or top-dose-only effect, or another doubt; inactive = no such curve, though single readings can be large; an effect the other way counts as inactive or inconclusive.

SMILES	Pf growth 48h	Pf growth 96h	AMA1-RON2 inh	SARS PLpro yeast-1	SARS PLpro yeast-2
O=C(Cn1cnc([N+](=O)[O-])n1)N/N=C/c1cccc2ccccc12	40%	?	-4%	?	i
Cc1ccccc1C(=O)O/N=C(\N)c1ccc([N+](=O)[O-])cc1	-3%	?	11%	-5%	.
c1cc2c(cc1[C@H]1OC[C@H]3[C@@H]1CO[C@H]3c1ccc3c(c1)OCO3)OCO2	.	.	8%	?	i
O=C(N/N=C/c1c(O)ccc2ccccc12)c1ccc[n+](CCO)c1	9.3µM*	5.2µM*	?	0.89µM*	i
Clc1ccc(CNC23CN4CN(CN(C4)C2)C3)c(Cl)c1	14%	27%	12%	?	i
O=C1C=CC(=O)N1Nc1ccc(Br)cc1	7%	-3%	-21%	?	i
CCOC(=O)Cn1c2ccc(C)cc2c2nc(C)sc21	-4%	?	-13%	-7%	.
CN(C)c1ccnc2sc(C(=O)c3ccc(Br)cc3)c(N)c12	26%	6%	-5%	1%	.
CCCCCCN(C(=O)CCCN1C(=O)NC(c2ccc([N+](=O)[O-])cc2)C(C(=O)OCc2ccccc2)=C1C)C(C)C(=O)NCCCC (stereo unspecified)	.	.	-14%	?	i
O=c1[nH]c2ccc(S(=O)(=O)N3CCC(Cc4ccccc4)CC3)cc2o1	12%	-1%	-6%	0%	.
CC1(C)C(=O)C2(CCCCC2)C(=O)OC1c1cccn1-c1ccc([N+](=O)[O-])cc1 (stereo unspecified)	25%	55%	-17%	?	?
CCOC(=O)c1c(C)[nH]c(C2=NNC(=Nc3ccccc3OC)SC2)c1C	?	?	28%	-6%	.
O=C(COc1ccc(Cl)cc1)NCc1ccncc1	-4%	-29%	-7%	0%	.
CCN(CC)c1ccc(/C=N/Nc2nc3ccccc3[nH]2)c(O)c1	.	1.2µM*	?	10µM*	+
CCc1nnc(NC(=O)CSc2nccn2-c2cccc(C)c2)s1	.	-28%	0%	13µM*	i
O=C(N/N=C/c1ccc(O)c(O)c1O)/C(=C/c1ccc([N+](=O)[O-])cc1)NC(=O)c1ccccc1	.	9.3µM*	37%	2.5µM*	i
CC(=O)Nc1cccc(C(=O)OCc2ccc(C(=O)Oc3ccc(Cl)cc3)cc2)c1	11%	-3%	-4%	?	i
CC1CCCC(C)N1NC(=S)Nc1ccc(OC(F)F)cc1 (stereo unspecified)	?	-22%	68%	?	+
CCCC(C(=O)O)N1C(=O)/C(=C/c2cccn2C)SC1=S (stereo unspecified)	11%	-9%	-2%	?	i
CC1(C)C2CCC1(CS(=O)(=O)N1CCOCC1)C(=O)C2 (stereo unspecified)	3%	.	3%	-1%	.
COc1cc2[nH]c3c(=O)n(CCN4CCCCC4)cnc3c2cc1OC	-16%	-10%	-7%	?	i
CCOC(=O)/C(C#N)=C/c1c(OCC)n(CC)c2ccccc12	?	31%	1%	13µM*	i
CCCCOc1ccc(C(=O)NCC(=O)NCCOc2ccc(C)cc2)cc1	-3%	-2%	4%	0%[6.58 µM]	.
CCSc1nnc(NC(=O)C(Cc2ccccc2)n2cccc2)s1 (stereo unspecified)	.	?	1%	?	i
COc1ccc(N2CCN(C(=O)c3ccc(C)c(NC(=O)C4=C(C)OCCS4)c3)CC2)cc1	?	?	-10%	-4%	.
SMILES	Pf growth 48h	Pf growth 96h	AMA1-RON2 inh	SARS PLpro yeast-1	SARS PLpro yeast-2
Cc1ccc(O)c(NC(=S)NC(=O)c2ccc(-c3ccc(Cl)cc3)o2)c1	.	.	59%	.	.
Cc1ccccc1NC(=O)C1(C)Cc2ccccc2C(=O)O1 (stereo unspecified)	?	?	13%	?	?
Cc1ccc(S(=O)(=O)Nc2ccc(O)c3ncccc23)cc1	?	0%	-49%	?	+
COc1cc([N+](=O)[O-])cc(/C=N/NC(=O)CSc2nnc(-c3ccccc3)n2C)c1O	7%	18%	37%	0%	.
CCCN(CC(=O)Nc1ccc(C)cc1Br)CC(=O)Nc1ccc(F)c(F)c1F	?	?	89%	?	i
CCCN1C(=O)SC(CC(=O)Nc2ccccc2C)C1=O (stereo unspecified)	19%	-15%	7%	?	i
CCOC(=O)CCNc1n[nH]c(=O)[nH]c1=O	6%	0%	-4%	4%	.
O=C(/C=C/c1ccccc1)NC(=S)Nc1ccccc1O	51%	-15%	45%	-1%	.
Cc1ccc(-c2ccc(=O)n(CC(=O)NCCN(C)C)n2)cc1	10%	33%	2%	2%	.
COc1cc(C(=O)NCC(=O)N/N=C(/C)c2cccs2)cc(OC)c1OC	0%	1.7µM*	7%	?	i
C/C(=N/Nc1nc(-c2ccccc2)cc(-c2ccc(F)cc2)n1)c1cccc(N)c1	?	-7%	36%	1%	.
CCCC(=O)Nc1ccc(C(=O)NNC(=O)c2ccco2)cc1	73%	61%	-9%	?	i
CCCCSc1nc2c(c(=O)[nH]c(=O)n2C)n1CCc1ccccc1	?	?	-1%	1%	.
COc1ccc2nc(SCC(=O)Nc3ccccc3)[nH]c2c1	14%	-73%	-9%	.	i
O=C(CCNS(=O)(=O)c1cccs1)Nc1nccs1	25%	26%	-6%	7%	.
CCCCOC(=O)Oc1ccc2c(=O)c(Oc3cc(C)cc(C)c3)coc2c1	12%	2%	3%[2.32 µM]	?	i
CC(C)CCNC(=S)Nc1ccccc1F	-1%	?	-1%	?	+
CCCC(O)(c1ccc(OC)cc1)C(CN1CCOCC1)c1ccc(Cl)cc1 (stereo unspecified)	?	-13%	-3%	-2%	.
COc1ccc(NC(=O)C2CCC(CNS(=O)(=O)c3cccs3)CC2)cc1OC (stereo unspecified)	?	-20%	-1%	-3%	.
COc1ccc(/C=C/C(=O)NCCc2nc3ccccc3[nH]2)cc1	?	?	6%	1%	.
Cc1c(NC(=O)c2ccc(S(=O)(=O)N3CCOCC3)cc2)cccc1[N+](=O)[O-]	-28%	7%	12%	-2%	.
COc1ccc(C(=O)c2sc(Nc3ccc(NC(C)=O)cc3)nc2C)cc1	20%	?	-3%	-1%	.
Cc1oc(-c2cccs2)cc1C(=O)N1CCC(C)(C(=O)NS(=O)(=O)C2CC2)C1 (stereo unspecified)	.	.	12%	.	.
CSc1cc(/C=N/O)c(SC)s1	-4%	23%	-2%	-22%	.

Bioassay records from PubChem BioAssay.
